Screening results (PubChem)
Cruzain inh noDet – blocks cruzain activity in detergent-free assay; P25779; purified cruzain, Z-FR-AMC fluorescence, no detergent; Potency, µM, for inactives: max response, negative = inhibition, actives largely listed as inhibitors; actives 2.3% (n = 200,000); AID 1476;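 note: plate controls were enzyme without inhibitor for no effect and buffer without enzyme for full effect; nearly all actives have a fitted effect of over 40% in size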
Target sequence (P25779 123-467 limits assumed): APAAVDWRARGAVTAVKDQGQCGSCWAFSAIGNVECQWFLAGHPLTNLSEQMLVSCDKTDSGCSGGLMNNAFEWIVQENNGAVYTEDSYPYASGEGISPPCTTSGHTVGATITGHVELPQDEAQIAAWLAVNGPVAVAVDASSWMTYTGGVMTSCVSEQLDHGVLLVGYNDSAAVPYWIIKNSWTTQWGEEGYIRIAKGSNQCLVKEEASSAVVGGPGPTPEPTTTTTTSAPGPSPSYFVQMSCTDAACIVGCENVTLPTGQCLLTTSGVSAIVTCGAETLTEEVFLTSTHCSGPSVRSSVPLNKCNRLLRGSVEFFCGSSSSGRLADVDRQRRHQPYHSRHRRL
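Detergent-free condition (0.00005% Triton X-100) in acetate buffer pH 5.5 with DTT. 1.5 nM enzyme and compound were pre-mixed 15 min, then 2 uM Z-FR-AMC substrate added; reaction progress from fluorescence change between first and third reads (60 s).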
Cruzain inh Det – cruzain (T. cruzi) inhibition with detergent | purified cruzain, Z-FR-AMC fluorescence, 0.01% Triton | Potency, µM, without a hit: max response, negative = inhibition, hits mostly inhibitors | actives 0.43% (n = 200,000);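 note: plate controls were neutral wells for no effect and buffer without enzyme for full effect; nearly all actives have a fitted effect of over 40% in size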
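Compounds were screened in titration against cruzain (1.5 nM) with 0.01% Triton X-100 to counter colloidal aggregation. Activity was the AMC fluorescence increase over 60 s after adding 2 uM Z-FR-AMC at pH 5.5.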
* = called active by the depositor; u = inconclusive; ! = not confirmed by another sample. Compounds with a hit are over-represented: about 2.6% of the library has one in this group of screens. Calls come from the whole dose curve; as a rule, active = well fitted curve in the direction sought with a large enough effect; inconclusive = small, poorly fitted or top-dose-only effect, or another doubt; inactive = no such curve, though single readings can be large; an effect the other way counts as inactive or inconclusive. Potency is the fitted concentration of half-maximal effect.

SMILES	Cruzain inh noDet	Cruzain inh Det
CCOc1ccc(-c2cc(NC(=O)Nc3cccc(C(C)=O)c3)c(C(=O)OC)s2)cc1	20.5%	-1.8%
CCCSc1nc2c([nH]c3ccccc32)c(=O)n1C	-3.6%	0.0%
CCOC(=O)C1=C(C)N=c2s/c(=C/c3ccco3)c(=O)n2C1c1cccc(OC)c1 (configuration not stated)	25.1µM*	-28.6%
COCCNc1oc(-c2ccc(F)cc2)nc1C#N	0.5%	-1.9%
Cc1ccc(CNC(=O)C(C)n2nc(C)c3sc4ccccc4c3c2=O)cc1 (configuration not stated)	3.98µM*	-4.6%
COc1ccccc1NC(=O)c1ccc(NC(=O)COC(=O)CC(NC(=O)c2ccccc2Cl)c2ccccc2)cc1 (configuration not stated)	20µM*	-5.9%
Cc1ccc(C(=O)Oc2cc(-c3ccc4c(c3)OCO4)cc(=O)c3c(C)oc(C)c23)cc1	u	-5.8%
CCOC(=O)c1c(C)[nH]c(C)c1S(=O)(=O)N1CCC(C(=O)N2CCN(c3ccccc3)CC2)CC1	u	1.3%
O=C(c1ccc(Br)o1)N1CCN(Cc2ccc3c(c2)OCO3)CC1	11.8%	5.4%
Cc1ccc(CN2C(=O)C3CCCN3c3ccc(C#N)cc32)cc1 (configuration not stated)	10µM*	-0.5%
Cc1ccc(Cl)cc1N1CCN(C(=O)C2CCN(S(=O)(=O)c3c(C)noc3/C=C/c3ccccc3F)CC2)CC1	6.31µM*	-2.1%
COc1ccc(-c2nc3c(C#N)c[nH]n3c2NC2CCCC2)cc1	-17.7%	-0.1%
Cc1nc(NC(=O)c2cccc(-c3cc4ccccc4oc3=O)c2)ccc1Br	20µM*	-10.6%
Cc1nc(-c2ccc(S(=O)(=O)N3CCN(c4cccc(C(F)(F)F)c4)CC3)cc2)co1	11.8%	-10.0%
CC(C)(C)c1ccc(-c2nnc(SCC(=O)c3ccc4c(c3)OCCO4)o2)cc1	-11.1%	1.1%
Cc1ccsc1/C=C1/SC(N2CCOCC2)=NC1=O	-0.5%	-6.4%
COc1cc(Nc2nc(SCc3ccc(Cl)cc3)nc3ccccc23)cc(OC)c1	u	4.5%
COc1ccc(NC(=O)c2nnn(Cc3nc(-c4cc(Br)ccc4OC)oc3C)c2C)cc1	14.7%	-1.8%
C/C(CC/C(C)=N/O)=N/O	-1.9%	5.7%
Cc1ccc(Cl)cc1NC(=O)CN1C(=O)CSc2ccc(S(=O)(=O)N3CCCC3)cc21	-5.3%	-5.3%
O=C(COC(=O)c1n[nH]c2ccccc12)Nc1ccc([N+](=O)[O-])cc1	10µM*	-5.7%
O=C(/C=C/c1cccc([N+](=O)[O-])c1)Nc1ccc(NC(=O)c2cccs2)cc1	20µM*	-8.2%
COc1cc(Nc2nc(SCc3ccccc3F)nc3ccccc23)cc(OC)c1	24.7%	0.5%
O=S(=O)(c1ccc(C2CCCCC2)cc1)N1CCN(c2cc(Cl)ccc2Cl)CC1	-8.3%	0.4%
O=C(Nc1cccc(F)c1)N1CCCC2(CCN(C(=O)c3ccncc3)CC2)C1	-1.0%	3.0%
SMILES	Cruzain inh noDet	Cruzain inh Det
COc1ccccc1C(=O)Nc1nc2ccc(S(=O)(=O)N3CCCC3)cc2s1	-6.1%	-0.2%
CCOC(=O)c1c(NC(=O)CSc2nc3cc(Cl)ccc3s2)sc(C(C)=O)c1C	15.8µM*	-6.1%
Cc1cc(C(=O)CSc2nc(N)cc(=O)[nH]2)c(C)n1CCc1ccc(F)cc1	25.1µM*	1.0%
O=C(/C=C1\SC(=O)N(CC(=O)Nc2ccc(Cl)cc2)C1=O)Nc1ccc(F)cc1	u	-2.6%
Nc1ccc2ncccc2c1	-6.5%	1.7%
O=C(CCC(=O)OCC(=O)c1ccc(-c2ccccc2)cc1)Nc1cccc(Cl)c1	25.1µM*	2.4%
N/C(=N\OC(=O)c1ccc2ccccc2c1)c1ccc(Br)cc1	10µM*	-1.6%
COc1ccccc1CNc1ncnc2ccc(-c3cccc(NS(C)(=O)=O)c3)cc12	-8.8%	-1.8%
Cc1nc(SCC(=O)Nc2ccc(F)cc2)c(C#N)c(C)c1CC(=O)c1ccc(Br)cc1	u	-0.5%
O=C(NC1CCCC1)c1ccc2c(c1)N(Cc1ccccc1)C(=O)c1ccccc1S2	u	0.8%
COc1cccc(-n2c(SCc3cccc(C)c3)nc3c([nH]c4ccccc43)c2=O)c1	15.8µM*	-1.5%
CCN(CC)CCCCn1c(-c2ccccc2)nc2c(N(CCOC)CCOC)nc(C)nc21	6.1%	-0.7%
COc1cccc2cc(-c3nc(Nc4cccc(C)c4)sc3C)c(=O)oc12	-3.2%	-3.5%
CC1=C(C(=O)Nc2ccc(C)cc2Cl)C2(CCCCC2)OC1=O	-5.4%	3.0%
Cc1cc(C(=O)CSc2nnnn2-c2ccc(O)cc2)c(C)n1Cc1ccc2c(c1)OCO2	15.8µM*	-0.5%
CC(=O)N1CCC[C@@]2(CCN(c3ccncc3)C2)C1	-6.4%	0.8%
O=C(COc1cc(Cl)c(Cl)cc1Cl)NC(=O)Nc1ccc2c(c1)OCCO2	20µM*	-1.6%
CCOC(=O)c1c(C)[nH]c(C(=O)COC(=O)CCC2CCCC2)c1C	15.8µM*	8.1%
Nc1nonc1-c1nc2ccccc2n1CC(=O)Nc1ccc(F)cc1	-5.3%	-2.3%
CCc1cccc(NC(=O)CCS(=O)(=O)c2ccc(C)cc2)c1	-16.8%	-2.9%
CCOc1ccc(C(=O)c2cn(CC(=O)Nc3cc(OC)cc(OC)c3)c3ccc(F)cc3c2=O)cc1	u	-3.4%
Cc1cccc(C(=O)NC2(C(F)(F)F)N=C(c3ccccc3)N(C3CCCCC3)C2=O)c1 (configuration not stated)	-13.1%	-0.2%
CN(C)c1ccc(/C=C/C(O)=C2/C(=O)N(C)C3(C)CC2c2ccccc2O3)cc1 (configuration not stated)	20µM*	-9.4%
O=C(COC(=O)c1cc(-c2cccs2)nc2ccccc12)NCc1ccco1	2.8%	25.1µM*
COCCN1CCn2c(nc3cc(NC(=O)c4cccs4)ccc32)C1	3.4%	4.9%
SMILES	Cruzain inh noDet	Cruzain inh Det
Cc1ccc(N2CCN(Cc3nnc(-c4ccc5c(c4)OCO5)o3)CC2)c(C)c1	10.1%	0.3%
Cc1ccc(/C=C/C(=O)Nc2nc(-c3cccs3)ns2)cc1	u	-3.9%
COc1ccc(N(Cc2ccccc2)S(=O)(=O)c2cccc(C(=O)NC3=NCCS3)c2)cc1	25.1µM*	3.9%
Cc1cc(C(=O)COc2ccc(C#N)cc2)c(C)n1-c1ccc2c(c1)OCO2	25.1µM*	-1.8%
COc1ccc(/C=N/NC(=O)c2cccnc2)cc1CSc1nc2ccccc2s1	u	-5.6%
O=C(CSc1nnc2scc(-c3ccccc3)n12)N1CCN(Cc2ccccc2)CC1	-9.3%	-4.8%
COc1ccc(N2C(=O)CS(=O)(=O)C23C(=O)N(Cc2ccccc2)c2ccccc23)cc1 (configuration not stated)	3.16µM*	-2.5%
O=C(COC(=O)c1ccccc1OCC(=O)Nc1ccc(Br)cc1)Nc1ccccc1	12.6µM*	1.4%
Cc1cccc(-n2c(C)cc(/C=C3\C(=N)N4N=C(CC(C)C)SC4=NC3=O)c2C)c1	u	-3.2%
COc1ccc(NC(=O)CC2C(=O)N(c3ccc(OC)cc3)C(=O)N2CCC2=CCCCC2)cc1 (configuration not stated)	4.5%	-1.6%
